FBPA coupling cs: qHTS Assay for Inhibitors of Fructose-1,6-bisphosphate Aldolase from Giardia Lamblia: Coupling assay counterscreen; coupling enzyme system counterscreen, AmpLite Red fluorescence; activity change, negative = inhibition, % at 58.2 µM, hits read low; 0.67% of 290,000 active; AID 2472, 2010; in the data active = activity change below about -30%
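Activity here indicates interference with the coupling reaction, not aldolase inhibition. Compounds at 57.5 uM final met coupling enzymes for 10 min at RT; substrate and AmpLite Red detection followed, with a 525/598 nm fluorescence read after 20 min.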
TrxR1 substrate: qHTS Assay for Substrates of Mammalian Selenoprotein Thioredoxin Reductase 1 (TrxR1): qHTS. Thioredoxin reductase 1, cytoplasmic (Rattus norvegicus), O89049. purified TrxR1 substrate turnover, NADPH consumption readout. Potency, µM (doses to about 114 µM), for inactives: top-dose activity change, negative = substrate turnover. 0.01% of 390,000 active; also: potency is read from the fitted curve at half-maximal effect; nearly all actives have a fitted effect of over 50% in size
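Rat TrxR1, dispensed at 90 nM, was prereduced with 400 uM NADPH (final) for 5 min at ~22 deg C, then incubated with compound 15 min before 400 uM selenite. A first-read NADPH fluorescence drop versus no-compound background flagged substrates.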
TrxR1 inh: qHTS Assay for Inhibitors of Mammalian Selenoprotein Thioredoxin Reductase 1 (TrxR1): qHTS; recombinant rTrxR1, NADPH fluorescence consumption, selenite substrate; 1% of 390,000 active; Potency, µM (top dose mostly 114 µM), inactives show at the top dose activity change, negative = inhibition, hits mostly inhibitors; AID 588453, 2011; also: potency is read from the fitted curve at half-maximal effect; nearly all actives have a fitted effect of over 65% in size
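Rat TrxR1 (90 nM in the dispensed reagent) was pre-reduced with 400 uM NADPH for 5 min at room temperature, then incubated with compound for 15 min. After 400 uM selenite was added, NADPH fluorescence (Ex 340/Em 450 nm) was followed for 8 min.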
GALK inh: qHTS Assay for Inhibitors of Human Galactokinase (GALK); Purified GALK, Kinase-Glo residual ATP luminescence; Potency, µM (top dose mostly 57.5 µM), without a hit: at the top dose activity change, negative = inhibition, hits mostly inhibitors; AID 1868, 2009; 0.007% of 270,000 active; also: potency is read from the fitted curve at half-maximal effect
Target sequence (P51570 whole entry, looked up): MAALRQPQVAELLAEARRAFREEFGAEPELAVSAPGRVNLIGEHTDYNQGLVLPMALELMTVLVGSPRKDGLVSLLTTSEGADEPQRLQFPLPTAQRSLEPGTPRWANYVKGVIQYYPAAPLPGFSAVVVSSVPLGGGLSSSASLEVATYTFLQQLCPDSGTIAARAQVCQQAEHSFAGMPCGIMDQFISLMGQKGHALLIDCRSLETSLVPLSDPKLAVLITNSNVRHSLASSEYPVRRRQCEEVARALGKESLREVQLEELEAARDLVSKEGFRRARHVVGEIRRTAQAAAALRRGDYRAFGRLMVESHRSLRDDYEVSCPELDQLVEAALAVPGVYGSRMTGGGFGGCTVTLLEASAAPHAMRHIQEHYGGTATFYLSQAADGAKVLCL
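Compounds were pin-transferred into ATP buffer (35 uM final), then GALK plus galactose (5 nM, 100 uM final) was added. After 1 h at room temperature, Kinase-Glo Plus was added and luminescence read after 10 min.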
RORgamma inh: qHTS for inhibitors of ROR gamma transcriptional activity. Drosophila S2 Gal4-RORgamma UAS-luciferase reporter, 20 h. Potency, µM (series often up to 53.6 µM), for inactives: at the highest dose activity change, negative = inhibition, actives largely listed as inhibitors. 5.4% of 310,000 active. AID 2551, 2010; also: potency is read from the fitted curve at half-maximal effect; nearly all actives have a fitted effect of over 60% in size
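Drosophila Schneider cells stably carrying a metallothionein-driven Gal4 DBD–ROR gamma fusion and a UAS-Photinus luciferase reporter were exposed to compound for 1 hr, then induced with copper sulfate (700 uM final) for 20 hr at ambient temperature before luminescence reading.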
Gal4-VP16 FLuc: VP16 counterscreen qHTS for inhibitors of ROR gamma transcriptional activity. 3.5% of 310,000 active. AID 2546, 2010. Drosophila S2 Gal4-VP16 UAS-luciferase, luminescence, 20 h. Potency, µM (titrated, usually from 53.6 µM), for inactives: at the highest dose activity, negative = inhibition, most hits filed as inhibitors;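 also: Gal4-VP16 expression switched on by copper sulfate through the metallothionein promoter; potency is read from the fitted curve at half-maximal effect; nearly all actives have a fitted effect of over 50% in size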
The depositor's hits bear a star; u = inconclusive; x = no result given; ! = not active in a repeat; [ ] = remark or other dose. In the library only some 5.9% were active in any assay of this set; here they are far more common. Unless noted, calls follow the shape of the dose curve; as a rule, active = well fitted curve in the direction sought with a large enough effect; inconclusive = small, poorly fitted or top-dose-only effect, or another doubt; inactive = no such curve, though single readings can be large; an effect the other way counts as inactive or inconclusive. % is scaled to controls: 0 for no effect and ±100 for the full control effect.

SMILES | FBPA coupling cs | TrxR1 substrate | TrxR1 inh | GALK inh | RORgamma inh | Gal4-VP16 FLuc
CC(C)c1cccc(C(C)C)c1OCCn1ccnc1 | 0 | 0% | -2% | -3% | 22µM* | u
Cc1ccsc1/C=C1\C(=O)NC(=S)N(C)C1=O | 3 | 7% | 32µM* | -2% | u | 22µM*
C[C@@H]1C[C@H](C)C[C@H](C)[C@@H](O)CC(=O)O[C@H]([C@H]2CCC[C@H]2C(=O)O)C/C=C/C=C(/C#N)[C@H](O)[C@@H](C)C1 | -2 | x | x | x | 0.028µM* | u
Cc1ccc(S(=O)(=O)Oc2ccccc2C=C2C(=O)N(C)C(=O)N(C)C2=O)cc1 | -2 | -3% | 50µM* | 7% | x | x
Cc1nn(Cc2ccccc2)c(C)c1C=C1C(=O)NC(=S)NC1=O | 5 | -4% | 8.9µM* | -1% | 7% | u
COc1ccc(Cc2nccc3cc(OC)c(OC)cc23)cc1OC | -32*! | 6%[57.1 µM] | u | 1% | u | 28µM*!
Cc1ccc2c(Cl)cc(Cl)c(O)c2n1 | -5 | -10% | 13%[57.1 µM] | x | 0.56µM*! | 0.89µM*!
CN1CCCCC1c1ccc(-c2cccnc2)nc1 (configuration not stated) | 0 | -2%[57.1 µM] | -2%[57.1 µM] | 3% | -3% | -2%
Fc1ccccc1CCNCc1cccc2ccccc12 | 0 | 4% | 0% | 2% | u | 20µM*
CCC[N+](=O)[O-] | x | x | x | x | -4% | -2%
C/C(=N\NC(=O)c1ccccc1Cl)c1c(O)n(C2CCCCC2)c(=O)[nH]c1=O | 1 | -16% | -18% | 1% | 7.1µM* | 11µM*
CC(C)(C)N1C(=O)NC(=O)/C(=C\c2ccc3c(c2)CCN3CCCCl)C1=O | -1 | -5%[57.1 µM] | u | -2% | 15% | -9%
CCCCC/C=C\C=C\[C@H](CCCCCCCC(=O)O)OO | 2 | x | x | x | 10% | -11%
Nn1c(COc2ccc(Cl)cc2)n[nH]c1=S | 1 | 7%[57.1 µM] | -14% | 3% | u | 6%
CCn1ncc(-c2ccnc3cc(C(=O)O)nn23)c1C | 1 | 185% | 19% | -3% | -24% | 0%
O=C1NC(=O)N(Cc2ccccc2)C(=O)/C1=C\C=C\c1ccco1 | 1 | -6%[57.1 µM] | u | -12% | u | -4%[10 µM]
O=C1NC(=O)C(=Cc2cc(Cl)ccc2OCc2ccc(C(=O)O)cc2)C(=O)N1 | 12 | 3% | 10µM* | -1% | u | u
NC(CCCCCP(=O)(O)O)C(=O)O (configuration not stated) | x | 3%[57.1 µM] | 19%[57.1 µM] | x | x | x
C=C1C(=O)O[C@H]2C[C@@H](C)[C@@H]3C=CC(=O)[C@@]3(C)C[C@H]12 | 6 | -1% | -25% | -2% | 6.3µM* | 10µM*
COc1cc2c(cc1OC)C1C(=O)c3c(cc4c(c3O)C=CC(C)(C)O4)OC1CO2 (configuration not stated) | -1 | x | x | x | 2.8µM* | 1µM*
N#CC(C#N)=C(C#N)c1ccc(Nc2ccccc2)cc1 | -25 | -1% | 7.1µM* | -3% | u | 14µM*
CC[C@@H](CO)C1CC2NC3CC4(c5ccccc5N(C)[C@@H]24)C(O)C31 (some centres not stated) | x | 6% | 15% | x | x | x
O=C(Nc1cccc(F)c1)N1CCCC2(CCN(C(=O)Oc3ccccc3)CC2)C1 | -1 | x | x | x | 21% | 6%

Screening results deposited in PubChem by National Center for Advancing Translational Sciences (NCATS).
